TDP1 block – inhibitors of human tyrosyl-DNA phosphodiesterase TDP1; Q9NUW8; recombinant TDP1, AlphaScreen DNA substrate cleavage; Potency, µM (series often up to 130 µM), for inactives: top-dose activity change, negative = inhibition, usual class: inhibitors; 350,000 compounds, 0.28% hits; note: potency is the fitted concentration of half-maximal effect; nearly all actives have a fitted effect of over 40% in size
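AlphaScreen read-out: signal falls as enzyme removes the 3' tyrosine-FITC from a 5'-biotinylated DNA oligo (15 nM, 5 min, RT). Enzyme was E. coli-made recombinant Tdp1 at 1 nM, exposed to compound for 15 min beforehand; beads 10 ug/ml, 10 min.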
IL-1B inflam inh – inhibitors of inflammasome signaling (IL-1 beta secretion) | THP-1 LPS/ATP IL-1B secretion, AlphaLISA, 16 h; active compounds read low | 360,000 compounds, 4.7% hits | AID 743279 | activity change, % at 57.5 µM; in the data active = activity change below about -50%; inconclusive = mostly about -30% to -49%
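THP-1 cells pretreated 1 hr with compounds (up to 57.5 uM final), then stimulated with LPS (250 ng/mL final) plus ATP (1.25 mM final); secreted IL-1B measured by AlphaLISA after 16 hr, decreased signal indicating inhibition.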
CtBP-E1A blk – CtBP/E1A binding inhibition. 340,000 compounds, 0.49% hits. activity change, % (test concentration not listed). AID 651724. AlphaScreen GST-E1A/His-CtBP binding, 1536-well; active compounds read low; in the data active = activity change below about -65%; inconclusive = mostly about -30% to -63%
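AlphaScreen with 125 nM GST-E1A and 125 nM His-CtBP (5X stocks) in Tris pH 8.0, 300 mM NaCl, BSA, Tween 20, TCEP. Compounds preincubated 2 h at 37 deg C, then glutathione donor/nickel acceptor beads added for 1 h at 37 deg C in dark.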
TDP1 cell noCPT – qHTS for Inhibitors of human tyrosyl-DNA phosphodiesterase 1 (TDP1): qHTS in cells in absence of CPT; DT40 Tdp1-/- hTDP1 cells, no CPT, ATP luminescence, 48 h; Potency, µM (doses to about 46.2 µM), for inactives: at the highest dose activity change, negative = growth inhibition, actives largely listed as inhibitors; 420,000 compounds, 15% hits; note: potency is the fitted concentration of half-maximal effect; nearly all actives have a fitted effect of over 55% in size
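Compound effects on proliferation are scored in DT40 Tdp1-/-;hTDP1 cells in the absence of CPT. ATP levels (CellTiter-Glo luminescence) are recorded after a ≥48 hr, 37 °C incubation.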
Six1-Eya2 inh – blocks human Six1 binding to Eya2. activity change, % (no concentration beside the values). 360,000 compounds, 0.56% hits. AID 651725. Q15475+O00167. AlphaScreen GST-Six1/His-Eya2 binding, biochemical; active compounds read low; in the data active = activity change below about -65%; inconclusive = mostly about -30% to -63%
Target sequence (O00167 whole entry, looked up): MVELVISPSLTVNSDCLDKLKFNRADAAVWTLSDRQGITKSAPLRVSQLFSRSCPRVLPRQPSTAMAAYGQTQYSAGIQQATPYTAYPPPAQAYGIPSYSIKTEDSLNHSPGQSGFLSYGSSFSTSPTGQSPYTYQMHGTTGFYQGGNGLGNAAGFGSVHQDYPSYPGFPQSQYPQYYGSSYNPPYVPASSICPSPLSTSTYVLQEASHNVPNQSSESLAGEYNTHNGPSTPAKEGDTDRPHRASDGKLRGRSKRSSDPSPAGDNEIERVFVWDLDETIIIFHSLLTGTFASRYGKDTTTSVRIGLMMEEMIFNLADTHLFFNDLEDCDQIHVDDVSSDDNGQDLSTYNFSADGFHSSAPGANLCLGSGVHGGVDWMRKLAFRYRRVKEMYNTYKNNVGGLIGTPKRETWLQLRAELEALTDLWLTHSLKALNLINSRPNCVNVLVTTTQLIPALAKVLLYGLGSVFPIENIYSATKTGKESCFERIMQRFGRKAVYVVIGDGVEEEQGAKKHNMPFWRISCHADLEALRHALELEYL
Target sequence (Q15475 whole entry, looked up): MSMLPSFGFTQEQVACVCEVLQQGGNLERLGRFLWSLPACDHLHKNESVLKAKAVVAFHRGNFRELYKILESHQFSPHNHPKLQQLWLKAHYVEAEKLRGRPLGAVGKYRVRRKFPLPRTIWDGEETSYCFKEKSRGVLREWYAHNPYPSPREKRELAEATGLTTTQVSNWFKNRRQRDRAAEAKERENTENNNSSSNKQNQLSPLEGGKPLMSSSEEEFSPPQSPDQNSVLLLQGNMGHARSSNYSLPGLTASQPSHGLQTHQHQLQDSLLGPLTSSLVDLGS
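Compounds are tested against tagged Six1 and Eya2 proteins bridged by glutathione donor and nickel acceptor beads; after a one-hour incubation at 37 °C without light, AlphaScreen emission is recorded.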
TDP1 cell CPT – DT40-hTDP1 cell growth loss with CPT; Potency, µM (series often up to 46.2 µM), for the others: at the highest dose activity change, negative = growth inhibition, most hits filed as inhibitors; chicken DT40 Tdp1-/-;hTDP1 cells + 20 nM CPT, ATP luminescence, 48 h; 420,000 compounds, 12% hits; AID 686979; note: potency is the fitted concentration of half-maximal effect; nearly all actives have a fitted effect of over 55% in size
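Chicken DT40 Tdp1-/- cells complemented with human TDP1, 400 cells/well, exposed to compounds plus 20 nM camptothecin for at least 48 h at 37 C; viability read as ATP content by CellTiter-Glo luminescence.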
Starred values were filed as active, the others as inactive; ? = inconclusive; nt = not tested or not shown; [ ] = remark or other dose. An excerpt weighted towards active compounds, which were near 18% of everything screened. Unless noted, calls come from the whole dose curve; as a rule, active = well fitted curve in the direction sought with a large enough effect; inconclusive = small, poorly fitted or top-dose-only effect, or another doubt; inactive = no such curve, though single readings can be large; an effect the other way counts as inactive or inconclusive. % is set by controls: 0 for no effect and ±100 for the full control effect.

SMILES	TDP1 block	IL-1B inflam inh	CtBP-E1A blk	TDP1 cell noCPT	Six1-Eya2 inh	TDP1 cell CPT
C=CCNC(=O)c1ccccc1NC(=O)Nc1ccccc1	4%	-12	-1	-4%	-2	0%
CN(C(=O)c1ccc(NC(=O)Cc2cccc(NC(=O)C3CCCN(C(=O)C4CCC4)C3)c2)cc1)C1CCCC1 (configuration not stated)	2%	18	-23	?	6	0.18µM*
O=c1cc(NS(=O)(=O)c2ccccc2)nc(SCc2ccccc2Cl)[nH]1	0%	0	4	?	3	?
CC(C)[C@H](NC(=O)c1ccccc1)C(=O)OCC(=O)c1ccc2c(c1)NC(=O)CO2	3%	0	5	5.8µM*	22	4.6µM*
CCCCN(CC)CCCNC(=O)c1cn(CC)c2ccc(S(=O)(=O)N3CCc4ccccc4C3)cc2c1=O	-5%	nt	-13	18µM*	6	16µM*
N#CCC(=O)N/N=C\c1ccc(OC/C=C/c2ccccc2)cc1	1%[56.1 µM]	-17	?	4%	-12	-10%
Cc1cccn2cc(CNC(=O)CC3CCCC3)nc12	2%	-5	0	-21%	11	10%
CN(C)c1ccc(NC(=O)c2cccc(C(=O)Nc3ccc(N(C)C)cc3)n2)cc1	13%	-56*	?	6.5µM*	?	9.2µM*
NC(=O)[C@H]1CC2(CC(c3cccc(NC(=O)COc4ccc(Cl)cc4)c3)=NO2)CN1C(=O)Cc1ccc([N+](=O)[O-])cc1 (some centres not stated)	9%	?	-4	16µM*	1	13µM*
CC1C/C(=N/N2C(=O)CSC2=S)CC(C)(C)C1 (configuration not stated)	?	28	?	-44%	-19	-39%
O=C(c1ccccc1)N1N=C(c2ccccc2)CC1c1ccc2nccnc2c1 (configuration not stated)	5%	-3	-4	?	0	?
CCOc1ccc(C(=O)Nc2ccc(NC(=S)NC(=O)CC)cc2)cc1Cl	-2%	7	5	-6%	8	15%
CCn1nc(NS(=O)(=O)c2ccccc2)c2cc3ccccc3nc21	3%	42	-10	?	-10	23µM*
O=C(Nc1cccc(C(F)(F)F)c1)c1ccc2snnc2c1	0%	nt	nt	4%	nt	-24%
COC(=O)c1ccc(NC(=S)NCCc2ccccc2)cc1	4%	83	0	?	5	?
CCCCCCN1C[C@@H](n2cc(-c3ccc(F)cc3)nn2)[C@H](O)C[C@@H]1c1ccccc1	nt	-10	-6	13µM*	0	?
Cc1cc(C)c2c(=O)c3c(oc2c1)C(=O)N(Cc1ccco1)C3c1ccc(F)cc1 (configuration not stated)	5%	nt	nt	1%	nt	-2%
O=C(COc1ccc(Cl)cc1Cl)Nc1ccccc1F	nt	-19	-22	-26%	1	?
CCOC(=O)c1c(C)sc(-c2c(-c3ccc(OC)c(F)c3)[nH]c3[nH]c(=O)[nH]c(=O)c23)c1O	5%	nt	nt	?	nt	?

Screening data (PubChem)
